GCN5L2 inh – inhibitors of human GCN5L2 histone acetyltransferase | Q92830 | GCN5L2 HAT assay, ThioGlo1 CoA-SH fluorescence | Potency, µM (top dose mostly 58.9 µM), without a hit: top-dose activity change, negative = inhibition, most hits filed as inhibitors | 390,000 compounds, 0.21% hits | AID 504327
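Free CoA generated was detected with ThioGlo1 (50uM) fluorescence at Ex340nm/Em540nm, read immediately and after 20 min at room temperature. Enzyme, 20 nM in HEPES pH 7.5 buffer, saw compounds 15 min before adding 75uM H3(1-25) peptide and 70uM acetyl-CoA.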
VDR inhibitor – vitamin D3 receptor (human) inhibition | P11473 | VDR-SRC2-3 peptide fluorescence polarization, 2 h | Potency, µM, for the others: max response, negative = inhibition, usual class: inhibitors | 400,000 compounds, 0.93% hits
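FP read-out; VDR + SRC2-3 coactivator peptide; 23 nl compound by pintool; 2 h RT incubation; reagents held at 4 deg C, protected from light.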
DT40 TDP1 CPT – growth inhibition of DT40 Tdp1-/-;hTDP1 cells with camptothecin (screen for TDP1 inhibitors); chicken DT40 Tdp1-/-;hTDP1 cells + 20 nM CPT, ATP luminescence, 48 h; Potency, µM (top dose mostly 46.2 µM), for the others: top-dose activity change, negative = growth inhibition, actives largely listed as inhibitors; 420,000 compounds, 12% hits; AID 686979; note: nearly all actives have a fitted effect of over 55% in size
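Chicken DT40 Tdp1-/- cells stably complemented with human TDP1 were seeded at 400 cells/well in medium containing 20 nM camptothecin, exposed to pin-transferred compounds, and grown at 37 °C for at least 48 hr. Viability was read as ATP luminescence.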
PLK1 PBD block – PLK1 (human) polo-box domain binding inhibition; AID 720504; 360,000 compounds, 2.8% hits; P53350; Plk1 PBD binding of FITC phosphopeptide, fluorescence polarization; Potency, µM, for inactives: max response, negative = inhibition, usual class: inhibitors; note: series mostly up to about 57 µM; nearly all actives have a fitted effect of over 65% in size
TDP1 block – blocks human tyrosyl-DNA phosphodiesterase 1; Q9NUW8; recombinant TDP1, AlphaScreen DNA substrate cleavage; Potency, µM (highest dose often 130 µM), for inactives: at the highest dose activity change, negative = inhibition, actives largely listed as inhibitors; 350,000 compounds, 0.28% hits; note: nearly all actives have a fitted effect of over 40% in size
Target sequence (Q9NUW8 whole entry, looked up): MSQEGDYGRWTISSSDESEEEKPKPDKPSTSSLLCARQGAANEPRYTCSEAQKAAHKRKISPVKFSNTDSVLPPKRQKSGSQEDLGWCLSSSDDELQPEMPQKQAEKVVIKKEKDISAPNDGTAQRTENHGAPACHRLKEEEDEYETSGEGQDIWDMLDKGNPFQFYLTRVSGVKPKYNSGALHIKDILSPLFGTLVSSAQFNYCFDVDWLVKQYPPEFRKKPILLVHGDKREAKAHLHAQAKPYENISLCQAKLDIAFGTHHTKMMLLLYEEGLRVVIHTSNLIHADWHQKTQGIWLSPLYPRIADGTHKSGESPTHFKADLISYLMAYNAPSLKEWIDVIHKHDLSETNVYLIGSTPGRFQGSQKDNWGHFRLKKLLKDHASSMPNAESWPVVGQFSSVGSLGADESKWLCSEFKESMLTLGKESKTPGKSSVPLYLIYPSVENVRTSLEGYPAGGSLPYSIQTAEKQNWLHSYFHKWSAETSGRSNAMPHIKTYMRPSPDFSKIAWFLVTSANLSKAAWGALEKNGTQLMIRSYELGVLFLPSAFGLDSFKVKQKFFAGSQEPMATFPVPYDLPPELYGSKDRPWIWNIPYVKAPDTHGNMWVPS
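Signal: AlphaScreen proximity between streptavidin donor and anti-FITC acceptor beads on intact substrate. Reaction: Tdp1 1 nM, substrate 15 nM final, 5 min RT after 15 min compound preincubation.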
DT40 TDP1 no CPT – qHTS for Inhibitors of human tyrosyl-DNA phosphodiesterase 1 (TDP1): qHTS in cells in absence of CPT. 420,000 compounds, 15% hits. DT40 Tdp1-/- hTDP1 cells, no CPT, ATP luminescence, 48 h. Potency, µM (highest dose often 46.2 µM), for the others: at the top dose activity change, negative = growth inhibition, actives largely listed as inhibitors; note: nearly all actives have a fitted effect of over 55% in size
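No-CPT arm: Tdp1-/-;hTDP1 DT40 cells (400/well) plus compounds, incubated ≥48 hr at 37 °C. Readout CellTiter-Glo luminescence.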
* = called active by the depositor. Most compounds without a hit are left out; they make up all but 18% or so of the library. Calls come from the whole dose curve; as a rule, active = well fitted curve in the direction sought with a large enough effect; inconclusive = small, poorly fitted or top-dose-only effect, or another doubt; inactive = no such curve, though single readings can be large; an effect the other way counts as inactive or inconclusive. % is set by controls: 0 for no effect and ±100 for the full control effect; potency is the fitted concentration of half-maximal effect.

Screening O=[N+]([O-])c1ccc(/C=N/NC(=S)Nc2ccc(Cl)cc2Cl)s1 returned GCN5L2 inh -3%, VDR inhibitor 2%, DT40 TDP1 CPT 5.8µM*, PLK1 PBD block -9%, TDP1 block 4% and DT40 TDP1 no CPT 5.2µM*.
CC(C)CNC(=O)CCc1nc(-c2ccccc2)no1 was read as GCN5L2 inh 0%, VDR inhibitor -8%, DT40 TDP1 CPT -11%, PLK1 PBD block -7%, TDP1 block -3% and DT40 TDP1 no CPT inconclusive.
`CC(C)(C)S(=O)(=O)/C(C#N)=C/c1cccn1S(=O)(=O)c1ccccc1` gave DT40 TDP1 CPT -9%, PLK1 PBD block 1% and DT40 TDP1 no CPT 23µM*.
COC(=O)[C@@]12C[C@@H](CC(=O)NCc3cccc(C(F)(F)F)c3)C(=O)N(Cc3ccc4c(c3)OCO4)C1=CCC(C)(C)C2 was read as DT40 TDP1 CPT inconclusive, PLK1 PBD block -6% and DT40 TDP1 no CPT 18µM*.
`COc1cc2ncc3c(-c4ccccc4)nn(CC(=O)NC4CCCCC4)c3c2cc1OC` gave GCN5L2 inh -8%, VDR inhibitor 1%, DT40 TDP1 CPT 15µM*, TDP1 block 2% and DT40 TDP1 no CPT 15µM*.
Screening Cc1ccc(NC(=O)N2CCN(c3nnc(C)c4c(C)n(-c5ccccc5)nc34)CC2)c(Cl)c1 returned GCN5L2 inh -10%, VDR inhibitor 10%, DT40 TDP1 CPT -15%, TDP1 block 7% and DT40 TDP1 no CPT -21%.
CCCn1nc([N+](=O)[O-])c(C(C#N)c2nc3ccccc3s2)c(Cl)c1=O (stereo unspecified) was read as GCN5L2 inh -5%, VDR inhibitor inconclusive, DT40 TDP1 CPT 18µM*, PLK1 PBD block 24µM*, TDP1 block 12% and DT40 TDP1 no CPT 16µM*.
CCCC1=Nc2cc(C(=O)N3CCCC3)ccc2Sc2ccc(C)cc21 was read as GCN5L2 inh -18%, VDR inhibitor -22%, DT40 TDP1 CPT inconclusive, PLK1 PBD block 27µM*, TDP1 block 6% and DT40 TDP1 no CPT inconclusive.
CCOc1ccc(C(=O)Nc2c(C(=O)c3ccc(OC)cc3)oc3ccccc23)cc1 was read as GCN5L2 inh -4%, VDR inhibitor 7% and TDP1 block 1%.
Screening CC(C)(C)OC(=O)NCCCCCNC(=O)c1ncn2c1c(=O)[nH]c1ccccc12 returned DT40 TDP1 CPT inconclusive, PLK1 PBD block -4% and DT40 TDP1 no CPT 21µM*.
Cc1cccc(C(=O)N2CCC(N3CCN(Cc4ccc(F)cc4)C(=O)C3=O)CC2)c1 was read as GCN5L2 inh -1%, VDR inhibitor 7%, DT40 TDP1 CPT -4%, TDP1 block 0% and DT40 TDP1 no CPT -18%.
For COc1ccc(-c2nc3ccc(N4CCCC4)cc3c(=O)[nH]2)cc1OC the results were GCN5L2 inh -6%, VDR inhibitor 4%, DT40 TDP1 CPT 13µM*, PLK1 PBD block -3%, TDP1 block 3% and DT40 TDP1 no CPT 21µM*.
`COc1ccc(C2Nc3ccccc3C(=O)N2Cc2ccccc2)cc1` (stereo unspecified) gave GCN5L2 inh -13%, VDR inhibitor -9%, DT40 TDP1 CPT inconclusive, PLK1 PBD block -2% and DT40 TDP1 no CPT inconclusive.
For CCCCCCN1C[C@@H](O)[C@H](n2cc(C3CC3)nn2)C[C@@H]1c1ccc(Cl)cc1 the results were DT40 TDP1 CPT 26µM*, PLK1 PBD block 1% and DT40 TDP1 no CPT inconclusive.
Screening Clc1ccc(Nc2nc(NCc3ccco3)nc3nccnc23)cc1 returned VDR inhibitor 7%, DT40 TDP1 CPT -3%, TDP1 block -4% and DT40 TDP1 no CPT -9%.
`Cc1ccc(N2CCN(C(=O)NC3CCCCC3)CC2C)cc1` (stereo unspecified) gave GCN5L2 inh -8%, VDR inhibitor 8%, DT40 TDP1 CPT -19%, PLK1 PBD block -1% and DT40 TDP1 no CPT -20%.
`CN(C)c1ccc(-c2cc(N(C)Cc3ccco3)ncn2)cc1` gave GCN5L2 inh -15%, VDR inhibitor inconclusive, DT40 TDP1 CPT inconclusive and DT40 TDP1 no CPT inconclusive.
`Cc1ccc2c(c1)N=C(c1ccc(Cl)cc1)CO2` gave GCN5L2 inh -7%, VDR inhibitor -13%, DT40 TDP1 CPT inconclusive, PLK1 PBD block -27%, TDP1 block -6% and DT40 TDP1 no CPT 23µM*.
For Cc1ccc2oc(=O)c3cnn(CC(=O)Nc4ccc(Br)cc4C)c3c2c1 the results were GCN5L2 inh -6%, VDR inhibitor -3%, DT40 TDP1 CPT 4%, TDP1 block 6% and DT40 TDP1 no CPT -12%.
`Cc1ccc(NC(=O)C2CCCN(c3nnc(C)c4c(C)n(-c5ccccc5)nc34)C2)c(Cl)c1` (stereo unspecified) gave GCN5L2 inh -2%, VDR inhibitor 4%, DT40 TDP1 CPT 4.1µM*, TDP1 block 0% and DT40 TDP1 no CPT 3.3µM*.
For CNc1nc(-c2ccc3c(c2)CCN3C(=O)c2ccccc2F)c(C)s1 the results were GCN5L2 inh 2%, VDR inhibitor inconclusive, DT40 TDP1 CPT inconclusive, PLK1 PBD block -26%, TDP1 block 6% and DT40 TDP1 no CPT inconclusive.
NC(=S)N/N=C1\CCOc2ccc(Cl)cc21 was read as GCN5L2 inh -4%, VDR inhibitor -3%, DT40 TDP1 CPT 18µM*, PLK1 PBD block -6%, TDP1 block 4% and DT40 TDP1 no CPT inconclusive.
For Oc1ccc(-c2cnc3c(Nc4cccc(OC(F)(F)C(F)F)c4)nccn23)cc1 the results were DT40 TDP1 CPT inconclusive, PLK1 PBD block 6% and DT40 TDP1 no CPT inconclusive.
For CC1(CC(=O)N/N=C/c2cc([N+](=O)[O-])c(O)cc2O)OCCO1 the results were GCN5L2 inh -6%, VDR inhibitor inconclusive, DT40 TDP1 CPT inconclusive, PLK1 PBD block 9.5µM*, TDP1 block inconclusive and DT40 TDP1 no CPT inconclusive.
For O=[N+]([O-])c1cccnc1N1CCC(c2cc(-c3ccc(Cl)cc3)n[nH]2)CC1 the results were GCN5L2 inh 2%, VDR inhibitor 2%, DT40 TDP1 CPT 21µM*, PLK1 PBD block -4%, TDP1 block 11% and DT40 TDP1 no CPT 21µM*.

Bioassay records as filed in PubChem BioAssay.
